Values without a mark were called inactive. Results filed as inconclusive are left out. Activity calls are given as the source filed them. Unless noted, the call rests on the fitted dose curve.

The text below walks through data of PubChem BioAssay (Tox21).

Experiment [1] addresses Gonadotropin-releasing hormone receptor (Homo sapiens) (UniProt P30968). Put plainly: Human gonadotropin-releasing hormone receptor (GnRHR) small molecule agonists, calcium flux assay in GnRHR-HEK293 cells (AID 1920063). Further: nearly all actives have a fitted effect of over 35% in size. A digest of the protocol: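 Intracellular calcium rise is the read-out: engineered human GnRHR HEK293 cells, dye-loaded, are exposed to DMSO-dissolved compounds and fluorescence at Ex/Em 480/540 is tracked for 3 min.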
(A change in cytosolic calcium serves as a functional read-out for many receptors and channels.)

The target in experiment [2] is KiSS-1 receptor (Homo sapiens) (UniProt Q969F8). Description: Human kisspeptin (KISS1R) small molecule agonists, calcium flux assay in KISS1R-HEK293 cells (AID 1920064; active means well fitted activation curve with a large enough effect in the repeat runs). In outline:
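Concentration-response testing used 15 concentrations in triplicate on human KISS1R-expressing HEK293 cells. Calcium-dependent fluorescence (Ex/Em 480/540) was followed kinetically for 3 min after compound transfer.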

Experiment [3] can be described thus: G protein-coupled receptor (GPCR) small molecule agonists, calcium flux assay: HEK293 wild type cell line counter screen (AID 1920065). A digest of the protocol: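 Fluorescence intensity signals activation. After overnight (18 h) culture and a 1 h calcium dye load at 37 C, compounds are added by pin tool and the plate read at 480/540 nm for 3 min in 1 s steps.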

The nature of experiment [4]: p53 small molecule agonists, cell-based qHTS assay with human liver microsomes (AID 1963577).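 Further: p53 response element beta-lactamase reporter cells with liver microsomes plus NADPH.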 A digest of the protocol: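 HLM-supplemented p53RE-bla reporter assay: 16 h compound exposure at 37 C, microsomes and NADPH each 0.5 mg/mL final, read by fluorescence intensity.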
In general terms: In qHTS, concentration-response curves come from the screen itself.

Experiment [5] is described as follows: p53 small molecule agonists, cell-based qHTS assay with rat liver microsomes (AID 1963578). A digest of the protocol:
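Quantitative HTS of the Tox21 10K library: p53RE-bla cells, rat liver microsomes plus NADPH at 0.5 mg/mL final each, 16 h at 37 C, beta-lactamase fluorescence detection.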

The nature of experiment [6]: p53 small molecule agonists, cell-based qHTS assay with human liver microsomes: qHTS cell viability counter screen (AID 1963579). Further: nearly all actives have a fitted effect of over 45% in size. A digest of the protocol: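 Viability of p53RE-bla cells is measured as CellTiter-Glo luminescence following a 16 h, 37 C incubation with compound, liver microsomes from human donors and NADPH.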
The nature of experiment [7]: p53 small molecule agonists, cell-based qHTS assay: qHTS cell viability counter screen (AID 1963581). Further: nearly all actives have a fitted effect of over 45% in size. Further: potency means the concentration at half of the fitted maximal effect. In outline:
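Luminescence from CellTiter-Glo, reflecting ATP content, serves as the cytotoxicity measure; it is taken after the 2 h reporter substrate step in HCT-116 p53RE-bla cells dosed for 16 h at 37 C.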

Experiment [8] can be described thus: p53 small molecule agonists, cell-based qHTS assay (AID 1963582; active means well fitted activation curve with a large enough effect in the signal ratio in the repeat runs, not every such curve was filed as active; the % refers to the signal ratio). In outline:
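After plating, p53RE-bla cells sat 5 h in the incubator; compounds or DMSO vehicle were pinned in; a 16 h incubation at 37 C followed; FRET substrate was added and, 2 h later at RT, fluorescence was measured.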

For experiment [9], the target named is 5-hydroxytryptamine receptor 2A (Homo sapiens) (UniProt P28223). Put plainly: 5-hydroxytryptamine receptor 2A (HTR2A) small molecule antagonists, cell-based qHTS assay (AID 1963586). Further: nearly all actives have a fitted effect of over 45% in size. Further: potency means the concentration at half of the fitted maximal effect. In outline:
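CHO cells stably expressing human HTR2A were plated for 18 h at 37 C, then loaded with calcium dye for 1 h. Compounds were preincubated 5 min at room temperature before DOI (4 nM solution) was added. Kinetic fluorescence was read for 3 min.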

Experiment [10] shares this target. Put plainly: 5-hydroxytryptamine receptor 2A (HTR2A) small molecule agonists, cell-based qHTS assay (AID 1963587). Further: nearly all actives have a fitted effect of over 30% in size. Further: potency means the concentration at half of the fitted maximal effect. A digest of the protocol: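 HTR2A-CHO cells, plated 18 h at 37 C/5% CO2, dye-loaded 1 h at 37 C; compounds in DMSO added by pin tool (agonist mode). Intracellular calcium flux read as kinetic fluorescence on FDSS over 2 min at 1 s intervals.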
For experiment [11], the target named is Muscarinic acetylcholine receptor M1 (Homo sapiens) (UniProt P11229). Put plainly: Cholinergic receptor muscarinic 1 (CHRM1) small molecule antagonists, cell-based qHTS assay (AID 1963588). Further: nearly all actives have a fitted effect of over 40% in size. In outline: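 Compounds were tested at 15 concentrations in three independent runs. Dye-loaded CHRM1-CHO cells were exposed 5 min at room temperature before stimulation by acetylcholine added at 50nM. Intracellular calcium was read kinetically on FDSS for 3 min.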
Sequence of Muscarinic acetylcholine receptor M1 (Homo sapiens) (P11229 whole entry, looked up): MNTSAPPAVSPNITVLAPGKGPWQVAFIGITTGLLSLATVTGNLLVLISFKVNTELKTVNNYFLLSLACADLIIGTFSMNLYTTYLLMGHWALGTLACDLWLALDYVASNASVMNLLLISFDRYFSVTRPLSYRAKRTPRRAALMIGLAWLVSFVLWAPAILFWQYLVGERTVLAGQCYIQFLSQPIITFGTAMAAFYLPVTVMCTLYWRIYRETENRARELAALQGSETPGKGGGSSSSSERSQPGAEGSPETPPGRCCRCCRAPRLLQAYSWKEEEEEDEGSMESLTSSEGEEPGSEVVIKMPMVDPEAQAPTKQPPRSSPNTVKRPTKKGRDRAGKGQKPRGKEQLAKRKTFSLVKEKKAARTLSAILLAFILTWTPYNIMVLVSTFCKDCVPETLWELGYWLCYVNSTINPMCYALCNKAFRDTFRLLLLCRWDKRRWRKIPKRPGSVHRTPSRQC

Experiment [12] has the same target. Put plainly: Cholinergic receptor muscarinic 1 (CHRM1) small molecule agonists, cell-based qHTS assay (AID 1963589). Further: nearly all actives have a fitted effect of over 35% in size. A digest of the protocol: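 Fluorescent calcium dye reports M1 activation in stably transfected CHO cells. Compounds, 15 concentrations, added after 1 h dye loading at 37 C; kinetic reading at 1 sec intervals.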
Experiment [13] in a line: cAMP Responsive Elements (CRE) small molecule agonists, cell-based qHTS assay (AID 1963590). A digest of the protocol: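 Compound exposure lasted 3 h at 37 C/5% CO2 in CRE-bla HEK 293T cells grown in assay medium with 10% dialyzed FBS and 25 mM HEPES. Reporter signal came from LiveBLAzer B/G FRET substrate, 2 h, room temperature.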
A short description of experiment [14]: cAMP Responsive Elements (CRE) small molecule antagonists, cell-based qHTS assay (AID 1963591; active means well fitted inhibition curve with a large enough effect in the signal ratio in the repeat runs, not every such curve was filed as active; the % refers to the signal ratio). In outline:
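Stimulation used NKH477 at a final 0.25 uM for 3 h in compound-treated CRE-bla HEK293T cells, seeded 18 h beforehand. Reporter activity was measured with LiveBLAzer B/G FRET substrate after 2 h at room temperature.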

Experiment [15] has as its target Beta-2 adrenergic receptor (Homo sapiens) (UniProt P07550). Put plainly: Adrenergic beta2 receptor (ADRB2) small molecule antagonists, cell-based qHTS assay (AID 1963592). Further: nearly all actives have a fitted effect of over 50% in size. Further: potency means the concentration at half of the fitted maximal effect. On activity change, negative = inhibition: series mostly up to about 92 µM. In outline: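 Assay format: CHO-ADRB2 cells, 18-20hr seeding at 37C/5% CO2, then compound plus 1nM isoproterenol agonist mix for 0.5hr RT. Homogeneous time-resolved fluorescence cAMP detection after 1hr, expressed as 665/615 nm ratio.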

For experiment [16], the target named is D(2) dopamine receptor (Homo sapiens) (UniProt P14416). Put plainly: Dopamine D2 receptor (DRD2) small molecule agonists, cell-based qHTS assay (AID 1963594). Further: nearly all actives have a fitted effect of over 35% in size. In outline: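 HEK293 cells stably expressing DRD2 were cultured 24 h at 37 C, then given Ro20-1724 (0.1 mM final) and compounds for 10 min at room temperature. NKH477 (200nM) was then added for 30 min. cAMP was read by HTRF.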
Sequence of D(2) dopamine receptor (Homo sapiens) (P14416 whole entry, looked up): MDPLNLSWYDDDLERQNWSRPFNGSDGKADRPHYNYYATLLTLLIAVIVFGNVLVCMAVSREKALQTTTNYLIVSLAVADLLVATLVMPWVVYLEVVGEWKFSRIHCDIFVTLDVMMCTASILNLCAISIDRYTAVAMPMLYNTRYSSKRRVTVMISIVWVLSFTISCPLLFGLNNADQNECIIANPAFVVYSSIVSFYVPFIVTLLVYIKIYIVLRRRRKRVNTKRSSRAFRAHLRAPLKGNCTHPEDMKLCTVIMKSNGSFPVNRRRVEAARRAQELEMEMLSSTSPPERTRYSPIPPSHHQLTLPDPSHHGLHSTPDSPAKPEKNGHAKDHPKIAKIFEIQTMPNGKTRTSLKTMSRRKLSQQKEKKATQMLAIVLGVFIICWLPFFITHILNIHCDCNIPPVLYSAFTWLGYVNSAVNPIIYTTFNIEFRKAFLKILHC

For experiment [17] the target is unchanged. Put plainly: Dopamine D2 receptor (DRD2) small molecule antagonists, cell-based qHTS assay (AID 1963595; active means well fitted inhibition curve with a large enough effect in the signal ratio in the repeat runs, with a control signal flat; the % refers to the signal ratio). A digest of the protocol: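 Readout: HTRF cAMP, cAMP-d2 competing with cellular cAMP for anti-cAMP cryptate, read after 1 h. Cells: DRD2-HEK293. Conditions: 0.1 mM Ro20-1724, 12 nM quinpirole, 200 nM NKH477, 30 min RT.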
Experiment [18] in a line: p53 small molecule agonists, cell-based qHTS assay with rat liver microsomes: qHTS cell viability counter screen (AID 1963580). Further: nearly all actives have a fitted effect of over 45% in size. In outline: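 Luminescent ATP readout (CellTiter-Glo, 30 min at room temperature) reports viability of p53RE-bla HCT-116 cells after 16 h at 37 C with test compounds under metabolic activation by rat liver microsomes and NADPH at 0.5 mg/mL final each.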

Experiment [19] has as its target Beta-2 adrenergic receptor (Homo sapiens) (UniProt P07550). Description: Adrenergic beta2 receptor (ADRB2) small molecule agonists, cell-based qHTS assay (AID 1963593).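 Further: CHO cells stably overexpressing human ADRB2.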 In outline:
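CHO cells stably over-expressing ADRB2 were plated overnight at 37C, then dosed with compounds plus a stimulation mix containing 100uM IBMX and 25uM Ro-20-1724 for 0.5hr at room temperature. cAMP was measured by HTRF competition, 1hr.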
On the % scale 0 is the no-effect control and ±100 the full control effect.

Sequence of Beta-2 adrenergic receptor (Homo sapiens) (P07550 whole entry, looked up): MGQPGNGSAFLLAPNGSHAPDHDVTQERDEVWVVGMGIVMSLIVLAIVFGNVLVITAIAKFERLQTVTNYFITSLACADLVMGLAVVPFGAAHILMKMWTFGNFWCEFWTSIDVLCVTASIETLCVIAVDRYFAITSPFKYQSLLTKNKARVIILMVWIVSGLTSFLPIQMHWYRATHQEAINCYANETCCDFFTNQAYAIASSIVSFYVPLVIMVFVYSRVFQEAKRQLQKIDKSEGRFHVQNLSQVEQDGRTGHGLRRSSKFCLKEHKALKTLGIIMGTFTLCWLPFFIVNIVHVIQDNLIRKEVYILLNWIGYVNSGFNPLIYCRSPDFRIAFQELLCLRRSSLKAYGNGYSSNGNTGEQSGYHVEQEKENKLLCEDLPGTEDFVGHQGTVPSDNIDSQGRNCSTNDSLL
Sequence of KiSS-1 receptor (Homo sapiens) (Q969F8 whole entry, looked up): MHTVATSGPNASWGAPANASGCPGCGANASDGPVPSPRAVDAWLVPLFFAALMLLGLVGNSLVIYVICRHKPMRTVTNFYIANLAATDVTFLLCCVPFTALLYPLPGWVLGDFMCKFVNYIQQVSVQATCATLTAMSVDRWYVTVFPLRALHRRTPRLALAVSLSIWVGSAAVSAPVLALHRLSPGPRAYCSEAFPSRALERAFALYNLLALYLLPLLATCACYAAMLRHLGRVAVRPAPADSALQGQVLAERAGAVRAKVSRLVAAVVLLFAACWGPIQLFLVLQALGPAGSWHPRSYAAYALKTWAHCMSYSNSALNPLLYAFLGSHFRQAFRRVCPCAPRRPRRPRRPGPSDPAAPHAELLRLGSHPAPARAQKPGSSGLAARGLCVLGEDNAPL
Sequence of Gonadotropin-releasing hormone receptor (Homo sapiens) (P30968 whole entry, looked up): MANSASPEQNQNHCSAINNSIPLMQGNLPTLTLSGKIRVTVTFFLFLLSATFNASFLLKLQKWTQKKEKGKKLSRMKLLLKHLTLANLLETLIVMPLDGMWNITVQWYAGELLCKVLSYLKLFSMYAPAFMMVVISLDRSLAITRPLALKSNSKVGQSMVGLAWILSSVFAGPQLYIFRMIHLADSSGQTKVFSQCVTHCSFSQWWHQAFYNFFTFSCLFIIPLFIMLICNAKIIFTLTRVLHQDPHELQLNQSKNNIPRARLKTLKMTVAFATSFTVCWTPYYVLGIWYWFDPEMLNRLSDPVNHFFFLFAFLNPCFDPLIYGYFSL
Sequence of 5-hydroxytryptamine receptor 2A (Homo sapiens) (P28223 whole entry, looked up): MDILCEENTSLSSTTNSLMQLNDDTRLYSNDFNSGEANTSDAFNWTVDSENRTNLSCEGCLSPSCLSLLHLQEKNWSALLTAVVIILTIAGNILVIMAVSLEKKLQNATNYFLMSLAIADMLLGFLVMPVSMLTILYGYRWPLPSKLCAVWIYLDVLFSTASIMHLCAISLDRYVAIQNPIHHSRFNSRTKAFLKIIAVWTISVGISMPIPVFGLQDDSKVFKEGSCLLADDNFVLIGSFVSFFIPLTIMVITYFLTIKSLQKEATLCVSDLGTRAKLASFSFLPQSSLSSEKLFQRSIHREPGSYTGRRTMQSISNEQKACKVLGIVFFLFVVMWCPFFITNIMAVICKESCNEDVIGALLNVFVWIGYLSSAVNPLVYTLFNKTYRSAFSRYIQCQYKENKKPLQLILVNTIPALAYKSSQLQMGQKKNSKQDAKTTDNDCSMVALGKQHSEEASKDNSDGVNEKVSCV

In the case of `CC(C)CCCC(C)(C)O`, the Potency entry in experiment [1], in [4], in [5], in experiment [6], in [7] and in experiment [8] was “inactive” throughout. In addition, the Potency result in experiment [9], in [10], in [11], in experiment [12], in [13] and in experiment [14] was “inactive” throughout. The Potency result in experiment [15], in [16] and in [17] was “inactive” throughout. For the same molecule, the outcome in [2] and in experiment [3] was inactive.
For `O=C(O)c1cc(C(=O)O)c(C(=O)O)cc1C(=O)O`, the Potency result in [1], in experiment [4], in experiment [5], in [18], in experiment [7] and in experiment [8] was “inactive” in each case. The Potency result in experiment [9], in [10], in experiment [11], in experiment [12], in [13] and in experiment [14] was “inactive” in each case. Further, the Potency result in experiment [15], in experiment [19], in experiment [16] and in [17] was “inactive” throughout. Further, the outcome in experiment [2] and in experiment [3] was inactive.
In the case of `CCCCCN=C(N)N/N=C/c1c[nH]c2ccc(OC)cc12`, the Potency result in experiment [1], in experiment [4], in [5], in experiment [6], in experiment [18] and in [11] was “inactive” each time. Further, in experiment [12], the Potency result is “inactive”. For the same molecule, the result in experiment [2] and in experiment [3] was inactive. The Potency in experiment [7] is 15.8 µM (active); in experiment [9], 0.0326 µM (active); in experiment [10] it was 0.0107 µM (active).
`NC[C@H]1O[C@H](O[C@H]2[C@H](O[C@@H]3O[C@H](CO)[C@@H](O)[C@H]3O)C(O)[C@H](N)C[C@@H]2N)[C@H](N)[C@@H](O)[C@@H]1O` (some centres not stated): in [1], the activity change was -0.504% [at 5.22 µM, active compounds read high]. Also, the activation in [2] was -0.532% [at 6.97 µM]; in experiment [3], -0.0987% [at 5.23 µM]; in experiment [4] it was 0.817% [at 5.99 µM]; in experiment [5], -0.761% [at 5.99 µM]; in experiment [10] it was -4.1% [at 7.02 µM]; in experiment [12], 0.272% [at 6.97 µM]. Besides, the activity change, negative = cytotoxicity was 1.61% [at 5.99 µM] in experiment [18] and 0.386% [at 5.99 µM] in experiment [7]. The activity, negative = inhibition in experiment [9] is 2.42% [at 5.62 µM]; in experiment [11], 1.47% [at 5.58 µM]. The figures for the activity change, negative = inhibition in [15] and in [17] were 7.44% [at 8.39 µM] and -1.87% [at 8.38 µM], respectively.
For `O=c1cc(-c2ccccc2)oc2ccc3ccccc3c12`, the Potency entry in experiment [1], in experiment [4], in experiment [5], in experiment [8], in [16] and in experiment [17] was “inactive” in each case. Moreover, the outcome in experiment [2] and in experiment [3] was inactive.
In the case of `CC(C)[N+](C)(C)CC(O)COc1cccc2ccccc12` (configuration not stated), the Potency result in experiment [1], in experiment [4], in experiment [5], in experiment [6], in experiment [18] and in experiment [8] was “inactive” in each case. Moreover, the Potency entry in experiment [9], in experiment [10], in [11], in experiment [12], in experiment [13] and in experiment [14] was “inactive” throughout. The Potency result in experiment [16] was “inactive”. The result in experiment [2] and in experiment [3] was inactive. For the same molecule, in experiment [15], the Potency is 15 µM (active).
In the case of `COc1ccc2c(c1)c(CC(=O)OCC(=O)O)c(C)n2C(=O)c1ccc(Cl)cc1`, the Potency result in experiment [1], in experiment [4], in experiment [5], in [6], in experiment [18] and in experiment [7] was “inactive” each time. The Potency result in [15], in experiment [16] and in experiment [17] was “inactive” in each case. The outcome in experiment [2] and in experiment [3] was inactive.
`CC(=O)CCCCn1c(=O)c2c(ncn2C)n(C)c1=O`: the Potency entry in experiment [1], in experiment [4], in experiment [5], in experiment [6], in [7] and in [8] was “inactive” throughout. For the same molecule, the Potency entry in [13], in [15], in experiment [16] and in experiment [17] was “inactive” in each case. The result in experiment [2] and in experiment [3] was inactive.
In the case of `CN1CC(=O)NC1=N`, the Potency result in [1], in experiment [4], in experiment [5], in [6], in [18] and in experiment [7] was “inactive” each time. In addition, the Potency entry in experiment [9], in [10], in experiment [11], in experiment [12], in [13] and in [16] was “inactive” throughout. In [17], the Potency entry is “inactive”. Also, the result in experiment [2] and in experiment [3] was inactive.
